How the values were obtained:
Test in all cases: PBM binding z-score (relative to random genomic background probes); higher = stronger binding; sequences stand for … in GC…GCGATTGACAGCGTAGAATGAAGG
[1] = system: RARb homodimer (NR concentration 270 nM)
Summary of the method: (§1)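 Binding buffer was PBS pH 7.4 with 2% milk, 0.02% Triton X-100, 1 mM DTT, 0.2 mg/mL BSA and 0.4 mg/ml salmon testes DNA. In it, ligand-free nuclear receptor dimers were incubated 1 h on custom Agilent 4×180K protein-binding microarrays carrying double-stranded probes. Antibodies against each partner (one per run) detected binding, and z-scores were calculated against random background probes after regression normalization of scanned fluorescence.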

[2] = system: RARg:RXRa (NR concentration 270 nM, RXRa partner concentration 90 nM)
Summary of the method: as §1

[3] = system: RARg homodimer (NR concentration 270 nM)
Summary of the method: as §1

[4] = system: RXRa DBDmut IVT, anti-RXR (DBD mutation: RXRa K156A/R161A, NR concentration 90 nM)
Summary of the method: as §1

[5] = system: RXRa homodimer (NR concentration 180 nM)
Summary of the method: as §1

[6] = system: THRa:RXRa (NR concentration 90 nM, RXRa partner concentration 90 nM)
Summary of the method: as §1

[7] = system: THRa homodimer (NR concentration 90 nM)
Summary of the method: as §1

[8] = system: VDR:RXRa (NR concentration 270 nM, RXRa partner concentration 90 nM)
Summary of the method: as §1

[9] = system: VDR homodimer (NR concentration 270 nM)
Summary of the method: as §1

GATACAGGGTCAGCTAGAGGCCAGTGTATGGAAA
PBM binding z-score [1]: 3.64 | PBM binding z-score [2]: 6.8 | PBM binding z-score [3]: 5.06 | PBM binding z-score [4]: 1.51 | PBM binding z-score [5]: 4.25 | PBM binding z-score [6]: 2.98 | PBM binding z-score [7]: 0.265 | PBM binding z-score [8]: 3.43 | PBM binding z-score [9]: 0.727

ATATGTAGGTTATCGGGTCTTTCAGTTTGCGCAT
PBM binding z-score [1]: 1.23 | PBM binding z-score [2]: 0.844 | PBM binding z-score [3]: 0.939 | PBM binding z-score [4]: 0.92 | PBM binding z-score [5]: 1.03 | PBM binding z-score [6]: 1.08 | PBM binding z-score [7]: 1.3 | PBM binding z-score [8]: 3.12 | PBM binding z-score [9]: 1.44

CCGAGTGGGGCAGAAAGGTTACCATACCATCCGG
PBM binding z-score [1]: 2.09 | PBM binding z-score [2]: 1.63 | PBM binding z-score [3]: 1.23 | PBM binding z-score [4]: -0.568 | PBM binding z-score [5]: 1.76 | PBM binding z-score [6]: 0.899 | PBM binding z-score [7]: -0.05 | PBM binding z-score [8]: 0.759 | PBM binding z-score [9]: 0.0724

TCTGCTAGGTCAACGATTGTCAGCTAATCTGCTA
PBM binding z-score [1]: 3.06 | PBM binding z-score [2]: 3.75 | PBM binding z-score [3]: 4.64 | PBM binding z-score [4]: 1.16 | PBM binding z-score [5]: 2.41 | PBM binding z-score [6]: 2.77 | PBM binding z-score [7]: 0.845 | PBM binding z-score [8]: 0.993 | PBM binding z-score [9]: -0.274

ACTATTAGTTGAGACGAGGGCATCCGATAGGTTG
PBM binding z-score [1]: 0.79 | PBM binding z-score [2]: 0.519 | PBM binding z-score [3]: 0.799 | PBM binding z-score [4]: 0.829 | PBM binding z-score [5]: 0.473 | PBM binding z-score [6]: 2.29 | PBM binding z-score [7]: 0.321 | PBM binding z-score [8]: 0.918 | PBM binding z-score [9]: 1.38

TCATATAGGTAATACAGGTGAAAGGCGGCATCTA
PBM binding z-score [1]: 0.722 | PBM binding z-score [2]: 0.622 | PBM binding z-score [3]: 0.526 | PBM binding z-score [4]: 1.84 | PBM binding z-score [5]: 1.32 | PBM binding z-score [6]: 0.852 | PBM binding z-score [7]: 0.543 | PBM binding z-score [8]: 1.17 | PBM binding z-score [9]: 0.774

AGTGAAAGTTCATCTAGGTAACGTAAGATATGCT
PBM binding z-score [1]: 3.66 | PBM binding z-score [2]: 5.08 | PBM binding z-score [3]: 5.81 | PBM binding z-score [4]: 4.66 | PBM binding z-score [5]: 4.44 | PBM binding z-score [6]: 3 | PBM binding z-score [7]: 0.263 | PBM binding z-score [8]: 4.97 | PBM binding z-score [9]: 5.43

CGAACTAGGTCAAGGTCAGTGAATCTCCGCACGC
PBM binding z-score [1]: 4.79 | PBM binding z-score [2]: 5.23 | PBM binding z-score [3]: 6.17 | PBM binding z-score [4]: 2.29 | PBM binding z-score [5]: 4.11 | PBM binding z-score [6]: 3.86 | PBM binding z-score [7]: 3.15 | PBM binding z-score [8]: 3.19 | PBM binding z-score [9]: 2.14

AGTAAAAGTTCAGGACGAGGTAACGTAAAGCACG
PBM binding z-score [1]: 2.91 | PBM binding z-score [2]: 4.29 | PBM binding z-score [3]: 4.25 | PBM binding z-score [4]: 2.76 | PBM binding z-score [5]: 2.3 | PBM binding z-score [6]: 3.78 | PBM binding z-score [7]: 2.01 | PBM binding z-score [8]: 2.66 | PBM binding z-score [9]: 1.89

CTCGAAGGGTCGTGCTCAGGTGAGTATACCAAAC
PBM binding z-score [1]: 1.59 | PBM binding z-score [2]: 3.39 | PBM binding z-score [3]: 2.01 | PBM binding z-score [4]: 1.01 | PBM binding z-score [5]: 2.52 | PBM binding z-score [6]: 3.65 | PBM binding z-score [7]: 0.851 | PBM binding z-score [8]: 1.59 | PBM binding z-score [9]: 0.628

TGAATGAGGTTATAAGATAAGGGAACGTTGCAAA
PBM binding z-score [1]: 0.00548 | PBM binding z-score [2]: 1.36 | PBM binding z-score [3]: 1.01 | PBM binding z-score [4]: 0.619 | PBM binding z-score [5]: 1.79 | PBM binding z-score [6]: 1.68 | PBM binding z-score [7]: 0.04 | PBM binding z-score [8]: 0.811 | PBM binding z-score [9]: 0.0331

ACTATTAGTTGAGACGAGGGCAAACGATAGGTTG
PBM binding z-score [1]: 0.968 | PBM binding z-score [2]: 0.74 | PBM binding z-score [3]: 0.778 | PBM binding z-score [4]: 0.626 | PBM binding z-score [5]: 0.323 | PBM binding z-score [6]: 2.42 | PBM binding z-score [7]: 0.104 | PBM binding z-score [8]: 0.775 | PBM binding z-score [9]: 1.39

TCTCGGAGGACACGAATGTCAGAGCTTTCCAGAG
PBM binding z-score [1]: 0.771 | PBM binding z-score [2]: 0.642 | PBM binding z-score [3]: 1.42 | PBM binding z-score [4]: 0.518 | PBM binding z-score [5]: 0.168 | PBM binding z-score [6]: 1.23 | PBM binding z-score [7]: 0.52 | PBM binding z-score [8]: -0.117 | PBM binding z-score [9]: -0.491

GCATATAGGTAATATAAGGTGAAAGTCCGATTGT
PBM binding z-score [1]: 0.859 | PBM binding z-score [2]: 0.463 | PBM binding z-score [3]: 0.731 | PBM binding z-score [4]: 0.683 | PBM binding z-score [5]: 1.07 | PBM binding z-score [6]: 4.5 | PBM binding z-score [7]: 2.32 | PBM binding z-score [8]: 0.397 | PBM binding z-score [9]: 0.0802

TAGCTTAGGTCATGCGGGCCAGTATAGTGTCGGC
PBM binding z-score [1]: 3.21 | PBM binding z-score [2]: 3.97 | PBM binding z-score [3]: 4.75 | PBM binding z-score [4]: 1.31 | PBM binding z-score [5]: 2.97 | PBM binding z-score [6]: 3.6 | PBM binding z-score [7]: 2.34 | PBM binding z-score [8]: 3.13 | PBM binding z-score [9]: 0.954

ATCTCTAGGTAACAAGTTCAGTGAGAGAGAGGAC
PBM binding z-score [1]: 1.86 | PBM binding z-score [2]: 1.4 | PBM binding z-score [3]: 1.54 | PBM binding z-score [4]: 0.761 | PBM binding z-score [5]: 0.903 | PBM binding z-score [6]: 1.49 | PBM binding z-score [7]: 0.878 | PBM binding z-score [8]: 2.22 | PBM binding z-score [9]: 2.81

TCTCGGAGGACACGAAGGTCAGAACTTTCCAGAG
PBM binding z-score [1]: 3.24 | PBM binding z-score [2]: 2.59 | PBM binding z-score [3]: 3.24 | PBM binding z-score [4]: 1.26 | PBM binding z-score [5]: 1.51 | PBM binding z-score [6]: 2.69 | PBM binding z-score [7]: 1.15 | PBM binding z-score [8]: 2.18 | PBM binding z-score [9]: 1.45

GCGACTGGGGCAACAGCAGGTTACCATAACTTAA
PBM binding z-score [1]: 0.882 | PBM binding z-score [2]: 0.815 | PBM binding z-score [3]: 0.776 | PBM binding z-score [4]: -0.15 | PBM binding z-score [5]: 0.454 | PBM binding z-score [6]: 1.67 | PBM binding z-score [7]: -0.275 | PBM binding z-score [8]: -0.189 | PBM binding z-score [9]: -0.281

ACTATTAGTTGACTTAGGGCAAGCGATACGACGC
PBM binding z-score [1]: 0.617 | PBM binding z-score [2]: 0.671 | PBM binding z-score [3]: 0.684 | PBM binding z-score [4]: 0.657 | PBM binding z-score [5]: 0.682 | PBM binding z-score [6]: 0.91 | PBM binding z-score [7]: -0.0225 | PBM binding z-score [8]: 0.174 | PBM binding z-score [9]: 0.0582

TAGCCCAGGTCATTCAGGGGCCAGTATAGAAAGC
PBM binding z-score [1]: 3.34 | PBM binding z-score [2]: 6.39 | PBM binding z-score [3]: 4.29 | PBM binding z-score [4]: 2.4 | PBM binding z-score [5]: 3.39 | PBM binding z-score [6]: 3.71 | PBM binding z-score [7]: 1.48 | PBM binding z-score [8]: 3.65 | PBM binding z-score [9]: 2

CCGAGTGGGTTATGGGGCATTCAGGCAACGGTGA
PBM binding z-score [1]: 0.766 | PBM binding z-score [2]: -0.124 | PBM binding z-score [3]: -0.0615 | PBM binding z-score [4]: -1.08 | PBM binding z-score [5]: 0.212 | PBM binding z-score [6]: 0.303 | PBM binding z-score [7]: 0.614 | PBM binding z-score [8]: -0.199 | PBM binding z-score [9]: 0.328

GCTAGCAGGCCATCTGGGTCACTCAATGACGGGC
PBM binding z-score [1]: 1.99 | PBM binding z-score [2]: 1.2 | PBM binding z-score [3]: 1.84 | PBM binding z-score [4]: -0.462 | PBM binding z-score [5]: 0.806 | PBM binding z-score [6]: 1.62 | PBM binding z-score [7]: 0.249 | PBM binding z-score [8]: 1.04 | PBM binding z-score [9]: 0.262

GCTAGTTGGTCAGTAAAAGCTCACACACCGGTCG
PBM binding z-score [1]: 0.375 | PBM binding z-score [2]: -0.0691 | PBM binding z-score [3]: 0.0188 | PBM binding z-score [4]: 0.421 | PBM binding z-score [5]: -0.0351 | PBM binding z-score [6]: -0.374 | PBM binding z-score [7]: -0.166 | PBM binding z-score [8]: -0.481 | PBM binding z-score [9]: -0.217

CGAACGAGGGCATGAGCTGATAGCAAATGCCGAT
PBM binding z-score [1]: 0.6 | PBM binding z-score [2]: 1.19 | PBM binding z-score [3]: 1.39 | PBM binding z-score [4]: 1.96 | PBM binding z-score [5]: 1.06 | PBM binding z-score [6]: 1.15 | PBM binding z-score [7]: -0.325 | PBM binding z-score [8]: 0.355 | PBM binding z-score [9]: 0.803

CCTGCTAGGTCCTGGTCAGCTAATCTACAGTATG
PBM binding z-score [1]: 0.0603 | PBM binding z-score [2]: -0.177 | PBM binding z-score [3]: -0.17 | PBM binding z-score [4]: -0.107 | PBM binding z-score [5]: -0.298 | PBM binding z-score [6]: -0.0341 | PBM binding z-score [7]: -0.199 | PBM binding z-score [8]: -0.588 | PBM binding z-score [9]: -0.989

AGAACGAGGGCAATAAGTTGATAGCACGGGTGGC
PBM binding z-score [1]: 1.11 | PBM binding z-score [2]: 1.23 | PBM binding z-score [3]: 1.56 | PBM binding z-score [4]: 1.9 | PBM binding z-score [5]: 0.767 | PBM binding z-score [6]: 0.873 | PBM binding z-score [7]: -0.185 | PBM binding z-score [8]: 3.26 | PBM binding z-score [9]: 2.26

Source: the supplement of paper PMC6555819
